# Assay results: PubChem BioAssay AID504834 (National Center for Advancing Translational Sciences (NCATS), 2011)
# About 22,000 (6.9%) of roughly 320,000 compounds were called active. Roughly 27% stayed inconclusive and do not appear here. The call rests on the fitted dose curve; in most records, active means well fitted inhibition curve with a large enough effect; inconclusive means small, poorly fitted or top-dose-only effect, or another doubt; inactive means no such curve, though single readings can be large or run the other way. The list comes from a sample in which actives are over-represented; it also holds similar structures and randomly drawn compounds.
# Test: Primary qHTS for delayed death inhibitors of the malarial parasite plastid, 96 hour incubation
# Settings: P. falciparum luciferase reporter growth; series mostly up to 28.7 µM; activity change, negative = inhibition: at the top concentration
# Procedure, shortened: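 P. falciparum expressing integrated firefly luciferase, in erythrocytes at 2% hematocrit, 0.05% parasitemia, incubated with compounds 96 h at 37 C, 5% CO2. Growth inhibition read as loss of luminescence; two-generation exposure targets delayed-death apicoplast inhibitors.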
# On the % scale 0 is the no-effect control and ±100 the full control effect; potency means the concentration at half of the fitted maximal effect.
Structure (SMILES),"activity change, negative = inhibition",Potency
CC(C)(C)C1CCc2c(sc3nc(SCC(N)=O)nc(N)c23)C1 (stereo unspecified),–,9.28 µM (active)
CC(C)COC(=O)C1C2C=CC3(CN(C(C)c4ccc(Br)cc4)C(=O)C13)O2 (stereo unspecified),–,6.57 µM (active)
O=C(/C=C/c1ccccc1[N+](=O)[O-])OC1CCCCC1=O (stereo unspecified),22.2% (inactive),–
CC[N+](C)(CC)CCC[n+]1c(-c2ccccc2)c2cc(N)ccc2c2ccc(N)cc21,–,0.233 µM (active)
O=C(c1cccc(N2CCCC2=O)c1)N1CCOCC1,–,6.57 µM (active)
C/C=C/c1ccc(OCCOc2ccc(C=O)cc2OC)c(OC)c1,-8.36% (inactive),–
COc1cccc(NC(=O)NCCN2CCCCC2)c1,-37% (inactive),–
Cn1c(SCC(=O)c2ccccc2)ncc(C(=O)Nc2ccc(F)cc2)c1=O,98.4% (inactive),–
O=C(c1c(F)cccc1F)N1CCN(S(=O)(=O)c2ccc3c(c2)OCCO3)CC1,-5.48% (inactive),–
Cc1cc(Nc2ccc(C(=O)N3CCCCC3)cc2)c2cccc(C)c2n1,11.2% (inactive),–
Cc1nn(C)c(Cl)c1CN1CCC(Oc2ccc(C(=O)N3CCCC3)cc2)CC1,50% (inactive),–
CCc1nccn1S(=O)(=O)c1cccc([N+](=O)[O-])c1,1.85% (inactive),–
COc1cc(C)cc(CN2CCC(Cc3ccccc3)CC2)c1O,–,1.17 µM (active)
O=C(Nc1cccc2ccccc12)N1CCC2(CC1)OCCO2,-27.2% (inactive),–
CCNC(=O)CSc1nc(-c2ccccc2)cs1,-65.4% (inactive),–
COc1ccc(C(=O)Oc2ccc(-c3nnco3)cc2)cc1S(=O)(=O)N1CCOCC1,22.5% (inactive),–
CCc1ccc(NC(=O)CS(=O)CC(=O)N2CCN(c3ccccc3F)CC2)cc1 (stereo unspecified),10.1% (inactive),–
CCCCn1c(N)c(N(CC)C(=O)c2ccc(N(C)S(=O)(=O)c3ccc(C)cc3)cc2)c(=O)[nH]c1=O,-16.1% (inactive),–
Cc1ccc2nc(/C(C#N)=C\c3ccc(OC(=O)c4cccs4)cc3)[nH]c2c1,–,9.28 µM (active)
CN1CCN(C2=NCCO2)CC1,6.75% (inactive),–
Cc1ccc(SCc2c(C(=O)N/N=C/C3CC=CCC3)nnn2-c2nonc2N)cc1 (stereo unspecified),3.06% (inactive),–
COc1ccc(CCNS(=O)(=O)c2cccc3cccnc23)cc1OC,70.3% (inactive),–
Cc1ccc(-c2nnc(CN3CCN(C)CC3)o2)cc1,73.6% (inactive),–
Cc1ccsc1/C=N/NC(=O)Cc1cc(=O)[nH][nH]1,-14.1% (inactive),–
Cc1cc(C(F)F)nn1CC(=O)NC1CCCCCC1,-19.5% (inactive),–
Cc1cccc(C2=N/C(=C/c3cccs3)C(=O)O2)c1,-19.3% (inactive),–

Structure (SMILES),"activity change, negative = inhibition",Potency
COc1ccc(Cn2nnc3c(=O)[nH]c(C4CCN(C(=O)c5ccccc5Cl)CC4)nc32)cc1,9.4% (inactive),–
O=C(C1CCCN(S(=O)(=O)c2ccc([N+](=O)[O-])cc2)C1)N1CCCCC1 (stereo unspecified),83% (inactive),–
Cc1cc(C)nc(NS(=O)(=O)c2ccc(N3C(=O)C4CCCCC4C3=O)cc2)n1 (stereo unspecified),77.2% (inactive),–
Clc1ccc(CN2CCCCCC2)cc1Cl,–,11.7 µM (active)
O=C(NCCNc1ccccc1[N+](=O)[O-])c1ccccc1F,45.3% (inactive),–
COCCNC(=O)c1ccc(S(=O)(=O)c2ccc(Cl)cc2)c(NC(C)=O)c1,25.4% (inactive),–
CC1(C)Oc2ccc3ccc(=O)oc3c2/C(=N/O)C1=O,-23.1% (inactive),–
Cc1ccc(NC2CCCN(C(=O)CCc3cn[nH]c3)C2)cc1C (stereo unspecified),32% (inactive),–
O=C1C(=O)N(CCCN2CCOCC2)C(c2ccc([N+](=O)[O-])cc2)/C1=C(\O)c1ccc2c(c1)OCCO2 (stereo unspecified),-23.5% (inactive),–
FC(F)(F)Oc1ccc(-c2cn3cccnc3n2)cc1,155% (inactive),–
O=C1/C(=C/c2ccc3c(c2)OCO3)Oc2cc(OCC(=O)N3CC(O)C[C@H]3C(=O)O)ccc21 (stereo partly specified),13.5% (inactive),–
COc1cccc(/C=N/Nc2ncc(C(F)(F)F)cc2Cl)c1O,165% (inactive),–
CCC1CCCCN1C(=O)CSc1nc2c(c(=O)n(C)c(=O)n2C)n1C (stereo unspecified),30.9% (inactive),–
CCCCn1c(N)c(N(CC(C)C)C(=O)CSc2ccc([N+](=O)[O-])cc2)c(=O)[nH]c1=O,8.89% (inactive),–
COC(=O)C1=C(Nc2ccc(C)cc2)C=C(C)C(C(=O)OC)C1c1ccc(F)cc1 (stereo unspecified),–,11.7 µM (active)
CCC(=O)c1ccc(OC(=O)/C=C/c2cc(OC)c(OC)c(OC)c2)cc1,24.6% (inactive),–
CCC1=Nc2cc(C(=O)NCCCN3CCOCC3)ccc2Sc2ccc(Br)cc21,0.73% (inactive),–
COc1ccccc1NC(=O)CN1CCN(S(=O)(=O)c2ccc(Br)cc2)CC1,31% (inactive),–
CCCNC(=O)NCc1ccc(N2CCCC2=O)cc1,-6.7% (inactive),–
COc1ccc(Nc2nc(-c3ccccc3)cs2)cc1,8.91% (inactive),–
Cc1cccn2c(=O)c3cc(C#N)c(=O)n(CCCN4CCOCC4)c3nc12,–,2.62 µM (active)
CCCn1c2ccccc2c2cnn(CC(=O)NCCCN3CCCCC3CC)c(=O)c21 (stereo unspecified),9.2% (inactive),–
CCn1cc(C(=O)NCCO)c(=O)c2cc(F)c(N3CCN(C)CC3)cc21,13.3% (inactive),–
O=C(Nc1ccccc1)/C(=C\c1ccco1)NC(=O)c1ccco1,14.6% (inactive),–
CCOC(=O)c1c(C)[nH]c(C)c1S(=O)(=O)N(C)CC(=O)Nc1ccccc1C,-0.876% (inactive),–
CC(NC(=O)c1ccc(S(=O)(=O)Nc2ccccc2)cc1)c1ccc(S(N)(=O)=O)cc1 (stereo unspecified),-27.8% (inactive),–

Structure (SMILES),"activity change, negative = inhibition",Potency
CC(=O)NS(=O)(=O)c1ccc(N/C(N)=N/c2nc(C)cc(C)n2)cc1,-8.97% (inactive),–
CCOC(=O)Cc1csc(NC(=O)CSc2nnc(-c3cccnc3)n2Cc2ccco2)n1,4.98% (inactive),–
COc1ccc(N2CCN(C(=O)CN3C(=O)COc4ccccc43)CC2)cc1,2.23% (inactive),–
Cc1ccccc1N1CCN(S(=O)(=O)c2ccc3ccccc3c2)CC1,14.2% (inactive),–
Cc1noc(C)c1C(=O)NCCc1ccc(S(N)(=O)=O)cc1,29.7% (inactive),–
Cc1ccccc1C(=O)NCC(c1ccco1)N1CCc2ccccc21 (stereo unspecified),-10.7% (inactive),–
O=C(CSc1nnnn1-c1ccc2c(c1)CCC2)Nc1ccc2c(c1)OCCO2,–,10.4 µM (active)
CC1=C(C(N)=O)C(c2ccc(F)cc2)n2nc(CCCO)nc2N1 (stereo unspecified),28.2% (inactive),–
COc1ccc(C(=O)NCC2CCCN2S(=O)(=O)c2cccs2)cc1OC (stereo unspecified),-4.53% (inactive),–
O=S(=O)(c1cccs1)N1CCN(Cc2ccccc2)CC1,3.61% (inactive),–
NCCCCCC(=O)N/N=C/c1ccc2nccnc2c1,0.751% (inactive),–
O=c1[nH]n(-c2cccc(Cl)c2)c2ncccc12,40.9% (inactive),–
CN(CC(=O)NC1CCCCC1)S(=O)(=O)c1cccc2cccnc12,22.2% (inactive),–
CN1CCN(c2ccc(S(=O)(=O)N3CCOCC3)cc2NC(=O)CCc2ccccc2)CC1,-0.796% (inactive),–
NC(=O)c1ccc(CN2CCC(Cc3ccccc3)CC2)cc1,-16.8% (inactive),–
Cc1cc(C)n(-c2nc(C(F)(F)F)nc3ccccc23)n1,14% [at 5.75 µM] (inactive),–
Cn1c(=O)[nH]c(=O)c2c1nc(Br)n2CCCCSc1nc2ccccc2o1,30.3% (inactive),–
C[C@@H](NC(=O)OC(C)(C)C)c1nnc(S(=O)(=O)Cc2ccccc2)o1,19.6% (inactive),–
CCc1cccc(C)c1NS(=O)(=O)c1c(C)nc2sccn2c1=O,0.376% (inactive),–
C#CCOCCOCCOCCNc1nc(N2CCN(C(=O)[C@H](CCCCN)n3cc(CCC(=O)O)nn3)CC2)nc(N2CCN(C(=O)[C@H](CCCCN)n3cc(CC(C)O)nn3)CC2)n1 (stereo partly specified),87.4% (inactive),–
Cc1coc2c(O)cc3c(c12)OC1(N2CCCCC2)C(=O)NCCCC31 (stereo unspecified),–,9.28 µM (active)
Cc1ccc(S(=O)(=O)NC(=O)c2cccc(C)c2)cc1,24% (inactive),–
COc1ccc(S(=O)(=O)N2CCCC2CNC(=O)C(=O)NC2CC2)cc1 (stereo unspecified),2.54% (inactive),–
COc1ccc(NC(=O)CN(C)C(=O)c2n[nH]c3ccccc23)cc1,82.2% (inactive),–
CCOC(=O)c1c(NC(=S)NC)sc2c1CCCC2,–,8.28 µM (active)
Cc1ccc(-n2ncc3c(=O)[nH]cnc32)c(C)c1,–,14.7 µM (active)

Structure (SMILES),"activity change, negative = inhibition",Potency
COc1ccc(CCNC(=O)c2ccco2)cc1,–,7.38 µM (active)
CC1CCN(c2ccc([N+](=O)[O-])c(SCCO)c2)CC1,-9.96% (inactive),–
CSc1ccccc1NC(=O)c1ccc2c(c1)CCN2S(C)(=O)=O,-27.5% (inactive),–
O=C(NCCC1CCCCN1S(=O)(=O)c1ccc(F)cc1)C(=O)NC1CC1 (stereo unspecified),-4.85% (inactive),–
CC1CC(C)CN(C(=O)COC(=O)c2ccc3ncsc3c2)C1 (stereo unspecified),-11.5% (inactive),–
CC1=NN(C(=O)CCc2ccccc2O)C(O)(C(F)(F)F)C1 (stereo unspecified),-3.05% (inactive),–
Cc1ccc(NS(=O)(=O)c2cn(C)c(=O)n(C)c2=O)c(C)c1,-6.8% (inactive),–
CCOC(=O)N1CCC(NC(=O)Cc2cn(C)c3ccccc23)CC1,34.3% (inactive),–
COc1ccccc1C(=O)NCC(=O)NCCSc1ccc(Br)cc1,-14.1% (inactive),–
C=CCn1c(SCC(=O)NC23CC4CC(CC(C4)C2)C3)nc(O)cc1=O,-29.2% (inactive),–
Cc1ccc(S(=O)(=O)N2CC(=O)Nc3ccccc32)cc1C,–,13.1 µM (active)
O=C(CCSc1ccccc1)N1CCN(c2ccccc2F)CC1,18.7% (inactive),–
Cc1cc(C)nc(-n2nc(C)cc2NC(=O)c2ccc(F)cc2F)n1,–,9.28 µM (active)
Cc1nc2ccccc2c(=O)n1Cc1ccc([N+](=O)[O-])cc1,-2.72% (inactive),–
Cc1[nH]n(C(N)=S)c(=O)c1N=Nc1ccc(Cl)cc1Cl,51.3% (inactive),–
CCCOC(=O)c1[nH]c2c(c1C)C(=O)CC(c1cccs1)C2 (stereo unspecified),–,9.28 µM (active)
O=C(NCc1ccc(F)cc1)C1CCC(CNc2c(N3CCOCC3)c(=O)c2=O)CC1 (stereo unspecified),-22.9% (inactive),–
CCCn1nnc2sc3c(c2c1=O)CCC(C)C3 (stereo unspecified),–,11.7 µM (active)
Cc1nc2ccccc2nc1N/N=C/c1ccc(O)cc1O,–,2.94 µM (active)
COc1ccc(NC(=O)COc2ccc(C(=O)c3ccc(F)cc3)cc2)cc1S(N)(=O)=O,-26.2% (inactive),–
Cc1nnc(Sc2nc3c(c(=O)[nH]c(=O)n3C)n2Cc2ccccc2)s1,-11.4% (inactive),–
CC(C)n1c(=O)c(C=Nc2ccc(Br)cc2)c(O)n(Cc2ccco2)c1=O,–,10.4 µM (active)
CN(CC(=O)Nc1cccc(F)c1)C(=O)CC1CCCC1,30.9% (inactive),–
